Bioassay records (PubChem)
PNC assembly inh – blocks assembly of the perinucleolar compartment; AID 2417; actives 3.1% (n = 140,000); PC3M PTB-GFP, PNC prevalence imaging, 16 h; active compounds read low; activity change (PNC), negative = inhibition, % at 10 µM;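 active means readout at or below -70, meaning at least 70% loss of cells showing the perinucleolar compartment, a nuclear body marking cancer cells; inconclusive means readout between -30 and a set limit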;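 further: plate controls were DMSO wells for no effect and camptothecin positive control wells for full effect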
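Compounds are pinned in duplicate onto adhered PC3M cells stably expressing GFP-tagged PTB and incubated 16 h at 37 C. Cells are then fixed, nuclei stained with Hoechst, and PNC-positive cells counted.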
Luc counter – counter-screen: inhibitors of Kinase-Glo firefly luciferase | Q27757 | Potency, µM (series often up to 38.3 µM), for inactives: at the highest dose activity change, negative = inhibition, most hits filed as inhibitors | actives 0.28% (n = 200,000) | Kinase-Glo luciferase, ATP luminescence, 8 min; active means well fitted inhibition curve with a large enough effect; inconclusive means small, poorly fitted or top-dose-only effect; further: potency means the concentration at half of the fitted maximal effect; nearly all actives have a fitted effect of over 60% in size
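Inhibition of Kinase-Glo luciferase light generation was assessed at 10 uM ATP in pH 7.2 imidazole buffer, with luminescence measured after eight minutes at ambient temperature.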
ALDH1A1 inh – ALDH1A1 (human) enzyme inhibition; Potency, µM (doses to about 75.3 µM), for the others: at the highest dose activity, negative = inhibition, most hits filed as inhibitors; Purified ALDH1A1, NADH fluorescence, propionaldehyde substrate; actives 7.3% (n = 220,000); AID 1030;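 further: potency means the concentration at half of the fitted maximal effect; plate controls were no enzyme wells and a reference inhibitor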
Target sequence (P00352 whole entry, looked up): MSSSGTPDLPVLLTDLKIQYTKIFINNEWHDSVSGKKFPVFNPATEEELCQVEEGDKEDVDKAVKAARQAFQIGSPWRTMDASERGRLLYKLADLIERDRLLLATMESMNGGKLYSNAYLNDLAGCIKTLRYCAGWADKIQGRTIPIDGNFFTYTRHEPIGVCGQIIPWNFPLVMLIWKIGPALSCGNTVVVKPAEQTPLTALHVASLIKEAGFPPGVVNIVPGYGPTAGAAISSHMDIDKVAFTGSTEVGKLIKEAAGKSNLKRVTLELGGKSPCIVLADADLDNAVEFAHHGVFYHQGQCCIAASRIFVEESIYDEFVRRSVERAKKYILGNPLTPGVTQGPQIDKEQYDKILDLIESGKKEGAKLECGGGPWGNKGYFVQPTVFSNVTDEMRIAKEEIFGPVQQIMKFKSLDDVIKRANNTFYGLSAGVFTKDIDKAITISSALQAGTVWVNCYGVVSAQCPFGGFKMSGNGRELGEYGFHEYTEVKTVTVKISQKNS
Lamin A splicing – LMNA splicing modulation; HeLa LMNA splicing GFP/RFP minigene ratio, 48 h; Potency, µM (highest dose often 46.1 µM), inactives show top-dose ratio change, negative = inhibition, usual class: inhibitors; actives 0.01% (n = 200,000); AID 1487; active means well fitted inhibition curve with a large enough effect in the signal ratio, with a control signal flat, not every such curve was filed as active; inconclusive means small, poorly fitted or top-dose-only effect, or effect the other way, or a change in a side signal; the % refers to the signal ratio; further: potency means the concentration at half of the fitted maximal effect
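S3 HeLa stable clones carrying a lamin A-EGFP splicing minigene plus DsRed2 were seeded at 600 cells/well in Opti-MEM with 2% FBS, pin-dosed and incubated 48 h at 37°C. Acumen cytometry (488 nm) gave the GFP/RFP total-intensity ratio.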
HPGD block – inhibitors of human 15-hydroxyprostaglandin dehydrogenase (HPGD). Potency, µM, for the others: top-dose activity change, negative = inhibition, hits mostly inhibitors. purified HPGD, NADH fluorescence kinetic, PGE2 substrate. actives 4.3% (n = 150,000). P15428; further: potency means the concentration at half of the fitted maximal effect
Target sequence (P15428 whole entry, looked up): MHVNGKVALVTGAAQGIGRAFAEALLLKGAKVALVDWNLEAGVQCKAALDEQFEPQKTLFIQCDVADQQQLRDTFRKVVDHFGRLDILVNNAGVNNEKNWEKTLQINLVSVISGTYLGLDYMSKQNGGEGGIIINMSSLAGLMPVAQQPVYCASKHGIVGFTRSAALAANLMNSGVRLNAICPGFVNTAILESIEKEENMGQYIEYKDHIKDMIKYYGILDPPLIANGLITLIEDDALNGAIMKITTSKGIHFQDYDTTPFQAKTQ
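20 nM HPGD preincubated 15 min at room temperature with compound in 50 mM Tris-HCl pH 8, 0.01% Tween 20. Started with 1 mM NAD+ and 30 uM prostaglandin E2; NADH fluorescence (360/450 nm) read 5 times over 30-s intervals, last minus first.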
Active calls of the source: *; u = inconclusive; x = not tested or not shown; ! = not confirmed by another sample; [ ] = another dose, or the depositor's remark. In the library only some 10% were active in any assay of this set; here they are far more common. Unless noted, the call rests on the fitted dose curve; in most records, active means well fitted inhibition curve with a large enough effect (not every such curve was filed as active); inconclusive means small, poorly fitted or top-dose-only effect, or another doubt; inactive means no such curve, though single readings can be large or run the other way. Unless noted, on the % scale 0 is the no-effect control and ±100 the full control effect.

SMILES	PNC assembly inh	Luc counter	ALDH1A1 inh	Lamin A splicing	HPGD block
Oc1csc(Cc2nc(-c3ccc(-c4ccccc4)cc3)cs2)n1	-2.0	-9.4%	u	9.5%	-26.6%
COc1cccc2[nH]c3c(=O)n(CCN(C)C)cnc3c12	-87.2*	-3.2%	u	0.3%	u
CCOc1ccc(NCC(=O)N/N=C/C=C/c2ccccc2)cc1	-16.0	5.4%	u	-14.5%	-8.5%
Clc1ccc(N/N=C/c2cccnc2)cc1	u	-0.2%	25.1µM*	u	-12.0%
O=C(CSc1ncn[nH]1)Nc1nnc(-c2ccccc2)s1	16.4	10.2%	28.2µM*	u	-25.5%
Cc1cc(-c2ccccc2)nc(-c2ccccc2)c1C	x	12.6µM*	u	-2.8%[46 µM]	x
C/C=N/NC(=O)c1cc(Br)ccc1O	u	1.8%	12.4%	-21.5%	-16.6%
O=C(C1=C(O)C(=O)N(c2ncccn2)C1c1cccc(Cl)c1)c1ccco1 (stereo not drawn)	21.1	-3.5%	17.8µM*	16.9%	-13.1%
Cc1snc2sc(C(=O)c3ccc(Br)cc3)c(N)c12	16.1	-0.8%	6.0%	8.8%	-10.8%
O=C(NCc1cccs1)C1CCC(CNS(=O)(=O)c2cccs2)CC1 (stereo not drawn)	-15.5	-1.5%	14.1µM*	2.6%	-7.6%
CCCn1c(CN2CCN(c3cccc(Cl)c3)CC2)nc2c1c(=O)n(C)c(=O)n2C	14.5	-1.9%	u	-13.8%	-1.6%
COc1ccc2c(c1OC)C(Cc1ccccc1)N1CCc3cc4c(cc3C1=C2)OCO4 (stereo not drawn)	x	-19.4%	u	x	u
Cc1ccc(/C=C(/NC(=O)c2ccccc2)C(=O)NCCc2c[nH]c3ccccc23)o1	-28.5	-1.2%	28.2µM*	7.4%	-23.3%
O=S(=O)(NCc1cccs1)c1cccc(S(=O)(=O)N2CCCCC2)c1	6.7	1.0%	8.91µM*	u	-16.4%
Cc1noc(C)c1C(=O)N1CCC2(CCCN(c3ncccn3)C2)CC1	x	0.5%	-2.6%	x	-16.9%
NNC(=O)c1ccc(N2CCCCCC2)c([N+](=O)[O-])c1	x	9.4%	1.58µM*	26.2%[46 µM]	x
Cc1ccccc1C(=N)c1ccccc1Cc1cccc2ccccc12	x	-2.8%[7.66 µM]	-1.5%[13.5 µM]	x	-7.3%
Cc1ccc(-c2noc(CSc3nnc(Cc4ccccc4)n3-c3cccc(C)c3)n2)cc1	u	-6.2%	-10.8%	u	-12.6%
O=C(NN=C1CCCCC1)c1ccccc1OCc1ccc(F)cc1	6.4	-5.2%	u	u	-4.9%
COc1ccc(-n2c(C)nc3cc(C(=O)NCCN4CCOCC4)ccc32)cc1	u	-3.9%	7.8%	9.2%	-4.9%
COC(=O)N1[C@H](C)C=C[C@]1(Cc1ccccc1)C(=O)NCc1ccc(N(C)C)cc1	x	-7.3%	8.91µM*	x	-14.1%
CCCCc1cc2c(cn1)=C(OC(=O)c1cccs1)C(C)(OC(=O)CC)C(=O)C=2 (stereo not drawn)	x	-7.9%[7.66 µM]	3.16µM*	u	-7.9%
COc1ccc(Cn2c(CNS(=O)(=O)c3ccc(C)c(C)c3)nc3cccnc32)cc1	x	x	x	-7.8%[46 µM]	x
CSc1ccc(S(=O)(=O)Nc2ccc(S(=O)(=O)Nc3ccc(C)cc3)cc2)cc1	19.1	1.8%	8.91µM*	-5.9%	-6.1%
Cc1nnc(SCc2ccccc2F)n1NCc1cccs1	u	2.6%	-8.7%	-4.6%	31.6µM*
SMILES	PNC assembly inh	Luc counter	ALDH1A1 inh	Lamin A splicing	HPGD block
CC(C)=CCc1c2c(c3occ(-c4ccc(O)cc4)c(=O)c3c1O)C=CC(C)(C)O2	x	-2.0%	25.1µM*	u	-4.4%
O=C(COCc1cc(-c2ccc(F)cc2)on1)Nc1cc(F)ccc1F	x	x	x	16.2%[46 µM]	x
CCc1nc2ccc(C(=O)NCc3ccc(OC)c(OC)c3)cc2nc1CC	x	x	x	6.0%[46 µM]	x
COCCN(Cc1cc2ccc(C)c(C)c2nc1Cl)C(=O)N1CCOCC1	x	2.3%	u	x	x
CCOC(=O)c1c(NC(=O)CSc2nncn2C)sc(C)c1C	-80.6*	4.6%	-4.0%	9.6%	-13.8%
COC(=O)C1=C(C)OC(N)=C(C#N)C1c1cc(C)sc1C (stereo not drawn)	u	3.7%	u	5.5%	28.2µM*
COC1C=CO[C@@]2(C)Oc3c(C)c(O)c4c(O)c(c(C=NN5CCN(C)CC5)c(O)c4c3C2=O)NC(=O)/C(C)=C\C=CC(C)C(O)[C@@H](C)C(O)C(C)[C@H](OC(C)=O)C1C (stereo partly drawn)	x	-12.6%	-1.2%	x	-12.6%
C/C(CC(=O)Nc1ccc(C)c(Cl)c1)=N\NC(=O)Cc1ccccc1	27.2	-0.3%	u	-7.7%	-13.6%
CC1(C)CC(N(Cc2ccco2)C(=O)Cc2ccccc2)CCO1 (stereo not drawn)	-9.8	-3.0%	0.6%	-4.1%	-6.5%
CN1CCc2cccc3c2[C@@H]1Cc1ccc(O)c(O)c1-3	-10.8	-3.9%	25.1µM*	u	8.91µM*!
COc1ccc(NC(=O)CCN2C(=O)c3ccc([N+](=O)[O-])cc3C2=O)c(OC)c1	42.7	-3.4%	20µM*	12.3%	-16.8%
CCOc1ccc(CCNC(=O)c2ccc3c(c2)nc2n3CCOC2)cc1OCC	x	x	x	-4.3%[46 µM]	x
O=C(c1ccncc1)N1CCC[C@@]2(CCN(c3ccncc3)C2)C1	x	-1.4%	9.1%	x	-5.9%
Cc1ccc([N+](=O)[O-])cc1-c1ccc(/C=C(\C#N)c2[nH]nc(N)c2C#N)o1	42.6	1.0%	-7.2%	u	2.24µM*
Cc1cc(C2C(C#N)=C(N)SC(N)=C2C#N)c(C)s1	28.0	0.9%	25.1µM*	4.3%	20µM*
COc1cccc(S(=O)(=O)NCc2ccc(C(=O)NCc3ccco3)cc2)c1	u	2.7%	14.1µM*	-5.0%	-11.0%
O=C(N/N=C/c1ccc(O)cc1)c1[nH]c2ccc(Br)cc2c1-c1ccccc1	-5.3	-0.2%	u	u	-16.5%
COc1ccc(NC(=O)COC(=O)CCCc2c[nH]c3ccccc23)cc1	-24.1	-3.6%	8.91µM*	-1.2%	-23.7%
CCN(CC)S(=O)(=O)c1ccc(N2CCCC2)c(NC(=O)Cc2ccc(OC)cc2)c1	x	0.5%	1.12µM*	x	x
CCOc1ccccc1C(=O)N(Cc1cccs1)c1ccc(Cl)cc1	x	x	x	-1.7%[46 µM]	x
Cc1ccc(-c2noc(CCC(=O)NCc3ccco3)n2)cc1	21.9	-2.8%	u	14.3%	28.2µM*
Cc1cccc[n+]1CC(=O)Nc1ccc([N+](=O)[O-])cc1Cl	-8.1	-6.9%	-3.6%	0.9%	-16.3%
Cc1cccc(NC(=O)C2CCN(S(=O)(=O)c3ccc4c(c3)CCCC(=O)N4)CC2)c1	x	x	x	0.9%[46 µM]	x
N#Cc1c(NC(=O)C2CC(Cl)=CCC2C(=O)O)sc2c1CCCC2 (stereo not drawn)	x	1.4%	17.8µM*	x	x
CCS(=O)(=O)N1N=C(c2cccc(NS(C)(=O)=O)c2)CC1c1ccc(C)cc1 (stereo not drawn)	x	-3.5%	20µM*	u	x
Cc1[nH][nH]c(=O)c1C(c1ccc(-c2ccc(F)cc2)o1)c1c(C)[nH][nH]c1=O	x	2.8%	25.1µM*	u	x
CCn1c(C)c(C(C)=O)c(N2CCN(c3ccccn3)CC2)nc1=S	5.8	10.7%	6.8%	-1.1%	-5.1%
Cc1ccc(OCC(=O)N/N=C/c2ccco2)cc1	12.6	-11.9%	28.2µM*	15.7%	-23.5%
